Screening results (PubChem BioAssay)
COUP-TFII inh – NR2F2 transcriptional activity inhibitors, primary screen, cell-based, luciferase reporter, HEK293T, luminescence | inhibition, % at 8.6 µM | HEK293T NGFI-A luciferase reporter | actives 0.7% (n = 370,000);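 active means inhibition above a per-plate cutoff, mean inhibition of test wells between control levels plus 3 SD, cut at about 38% in these data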;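 further: cells cotransfected with COUP-TFII expression vector driving the NGFI-A reporter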
SRC2 inh – inhibition of GAL4-SRC2 driven luciferase reporter, primary screen, SRC2 inhibitor project, cell-based, luminescence; Nuclear receptor coactivator 2 (Homo sapiens), Q15596; HEK293 GAL4-SRC2 luciferase reporter; inhibition, % at 9 µM; actives 0.17% (n = 370,000); AID 651957, 2012;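 active means inhibition above the mean inhibition of all tested compounds plus 3 SD, set per campaign, cut at about 52% in these data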
Target sequence (Q15596 whole entry, looked up, the tested form may be a part): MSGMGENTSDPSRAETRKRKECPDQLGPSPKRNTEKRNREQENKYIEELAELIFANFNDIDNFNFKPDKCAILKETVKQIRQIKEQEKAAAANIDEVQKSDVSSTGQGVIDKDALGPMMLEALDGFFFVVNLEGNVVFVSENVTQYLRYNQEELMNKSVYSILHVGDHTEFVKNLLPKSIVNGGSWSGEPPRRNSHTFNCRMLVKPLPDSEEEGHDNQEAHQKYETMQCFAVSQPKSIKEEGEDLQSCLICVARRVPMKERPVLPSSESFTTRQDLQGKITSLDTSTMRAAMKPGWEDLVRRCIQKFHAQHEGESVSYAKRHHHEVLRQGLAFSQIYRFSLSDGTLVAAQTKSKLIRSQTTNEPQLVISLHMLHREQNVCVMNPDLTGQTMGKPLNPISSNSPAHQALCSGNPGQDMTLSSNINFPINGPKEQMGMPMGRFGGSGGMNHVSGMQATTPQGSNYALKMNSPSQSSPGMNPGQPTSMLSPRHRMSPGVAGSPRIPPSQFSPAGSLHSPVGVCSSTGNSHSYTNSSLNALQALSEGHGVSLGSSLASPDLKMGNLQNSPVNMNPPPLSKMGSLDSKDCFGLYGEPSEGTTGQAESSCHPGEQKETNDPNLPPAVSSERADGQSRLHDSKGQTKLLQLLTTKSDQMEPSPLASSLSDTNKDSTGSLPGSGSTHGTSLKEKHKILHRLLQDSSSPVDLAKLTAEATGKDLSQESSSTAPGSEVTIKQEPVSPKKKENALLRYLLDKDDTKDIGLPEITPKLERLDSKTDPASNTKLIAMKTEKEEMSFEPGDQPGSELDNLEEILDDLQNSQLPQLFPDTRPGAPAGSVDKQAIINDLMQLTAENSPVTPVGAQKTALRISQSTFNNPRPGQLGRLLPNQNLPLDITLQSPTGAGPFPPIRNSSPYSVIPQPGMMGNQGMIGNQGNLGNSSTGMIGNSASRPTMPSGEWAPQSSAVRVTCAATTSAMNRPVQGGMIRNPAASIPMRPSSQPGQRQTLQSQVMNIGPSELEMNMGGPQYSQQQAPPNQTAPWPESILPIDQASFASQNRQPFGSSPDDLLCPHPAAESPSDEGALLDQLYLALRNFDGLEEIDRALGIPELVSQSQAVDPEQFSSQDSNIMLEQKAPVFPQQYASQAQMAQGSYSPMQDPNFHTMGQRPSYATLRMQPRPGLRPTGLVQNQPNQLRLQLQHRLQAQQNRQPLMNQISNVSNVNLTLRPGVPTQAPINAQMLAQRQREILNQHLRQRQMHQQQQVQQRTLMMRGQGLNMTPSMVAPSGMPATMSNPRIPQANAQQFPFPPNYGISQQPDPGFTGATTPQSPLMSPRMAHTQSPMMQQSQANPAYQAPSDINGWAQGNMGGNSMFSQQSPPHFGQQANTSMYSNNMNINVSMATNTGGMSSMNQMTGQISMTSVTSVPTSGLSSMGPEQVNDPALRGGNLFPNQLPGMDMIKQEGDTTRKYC
NCOA3 inh – SRC3 coactivator transcriptional activity inhibitors, primary screen, cell-based, luminescence; actives 0.17% (n = 360,000); HEK293 GAL4-SRC3 luciferase reporter; Nuclear receptor coactivator 3 (Homo sapiens), Q9Y6Q9; inhibition, % at 3.6 µM;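 active means inhibition above a per-campaign cutoff, the mean of all compounds plus 3 SD, cut at about 60% in these data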;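 further: higher means less SRC3-driven luciferase light from the GAL4 reporter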
SRC1 inh – SRC1 coactivator transcriptional activity inhibitors, primary screen, cell-based, luminescence | Nuclear receptor coactivator 1 (Homo sapiens), Q15788 | HEK293 GAL4-SRC1 luciferase reporter | inhibition, % at 3.6 µM | actives 0.12% (n = 360,000) | AID 588354, 2011;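 active means inhibition above the campaign mean plus 3 SD, with each screening campaign given its own cutoff, cut at about 60% in these data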
LRH-1 inv ag – LRH-1 (NR5A2) inverse agonists, primary screen, cell-based, luminescence, HEK293T, StAR-luciferase reporter. Nuclear receptor subfamily 5 group A member 2 (Homo sapiens), O00482. LRH-1 transfected, 24 h. inhibition, % at 3.6 µM. actives 0.13% (n = 360,000). AID 602396, 2012;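 active means inhibition above the mean inhibition of all tested compounds plus 3 SD, cut at about 73% in these data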
Large screens that a line does not name were inactive. Sampled rows, rich in hits. Any-hit rate of the full collection: about 0.81%.

CCC(=O)[C@@H](C)[C@@H](O)[C@H](C)C[C@@H](C)C1OC(=O)C[C@@]2(O)CC=C(C)C(O2)C(C)=CCCC[C@H](O[C@H]2C[C@@H](OC(N)=O)[C@H](O)[C@@H](C)O2)C=C[C@H](C)C[C@H]1C (stereo partly drawn)	LRH-1 inv ag 85.5 (no result: COUP-TFII inh, SRC2 inh, NCOA3 inh, SRC1 inh)
CC1=CC(O)C(O)C2(C)C1CC1OC(=O)C(O)C3C(C)C(O)C4(O)OCC13C42 (stereo not drawn)	none (no result: COUP-TFII inh, SRC2 inh)
CCOc1ccc(-c2c(C)n(-c3ccc(OCC)cc3)c3[n+]2CCCCC3)cc1	COUP-TFII inh 90.4, NCOA3 inh 81.9, SRC1 inh 74.5, LRH-1 inv ag 88.3
Cc1ccsc1C(=O)C1CCCN(Cc2cccn2-c2ccccn2)C1 (stereo not drawn)	none
N#CC(C#N)=Cc1ccc(O)c(O)c1	none
CCOc1ccc(-n2c(-c3ccoc3)nc3ccccc3c2=O)cc1	none
Cc1ccc(-c2cc(-c3ccc(C)cc3)[n+](-c3ccccc3)c(-c3ccc(C)cc3)c2)cc1	NCOA3 inh 78.6, SRC1 inh 65.3, LRH-1 inv ag 93.3 (no result: COUP-TFII inh, SRC2 inh)
O=C1CSC2(CN3CCC2CC3)N1 (stereo not drawn)	none
Cn1ncnc2c(=O)n(C)c(=O)nc1-2	NCOA3 inh 90.8, SRC1 inh 87.6, LRH-1 inv ag 99.8 (no result: COUP-TFII inh, SRC2 inh)
Clc1ccccc1C1NCc2ccccc2-n2cccc21 (stereo not drawn)	none
O=C1/C(=C/c2ccccc2)C[C@@]2(O)[C@H]3Cc4ccc(O)c5c4[C@@]2(CCN3CC2CC2)C1O5 (stereo partly drawn)	NCOA3 inh 83.2, SRC1 inh 85.6, LRH-1 inv ag 84.2 (no result: COUP-TFII inh, SRC2 inh)
CCOC(=O)[C@]12Cc3cc(Cl)ccc3[C@H]1N(CC(=O)OC)C(=O)c1ccccc12	none (no result: COUP-TFII inh, SRC2 inh, NCOA3 inh, SRC1 inh)
Cc1c2ccncc2c(C)c2c1[nH]c1ccccc12	SRC1 inh 63.9 (no result: COUP-TFII inh, SRC2 inh)
C[C@H]1O[C@@H](OC2CC[C@]3(C=O)[C@H]4CC[C@]5(C)[C@@H](C6=CC(=O)OC6)CC[C@]5(O)[C@@H]4CC[C@]3(O)C2)CC2OC(C)(C)OC21 (stereo partly drawn)	COUP-TFII inh 75.0, SRC2 inh 60.3, NCOA3 inh 86.3, SRC1 inh 81.2, LRH-1 inv ag 98.8
Oc1ccc2c3c1O[C@H]1c4[nH]c5c(c4CC4(O)C(C2)N(CC2CC2)CCC314)CC1(O)[C@H]2Cc3ccc(O)c4c3[C@@]1(CCN2CC1CC1)C5O4 (stereo partly drawn)	none (no result: NCOA3 inh, SRC1 inh, LRH-1 inv ag)
C[C@@H]1O[C@@H](O[C@H]2C[C@@H](O)[C@]3(CO)[C@H]4[C@H](O)C[C@]5(C)[C@@H](C6=CC(=O)OC6)CC[C@]5(O)[C@@H]4CC[C@]3(O)C2)[C@H](O)[C@H](O)[C@H]1O	NCOA3 inh 93.0, SRC1 inh 87.6, LRH-1 inv ag 102.6 (no result: COUP-TFII inh, SRC2 inh)
C#C[C@]1(O)CCC2C3CC=C4C[C@H](O)CC[C@]4(C)C3CC[C@@]21C (stereo partly drawn)	none
C[C@H]1[C@H](OC(=O)CCC(=O)NCc2ccc(C(=O)O)cc2)O[C@@H]2O[C@@]3(C)CC[C@H]4[C@H](C)CC[C@@H]1C24OO3	NCOA3 inh 71.7, SRC1 inh 61.7, LRH-1 inv ag 89.1 (no result: COUP-TFII inh, SRC2 inh)
CN1CN(c2ccccc2)C2(CCN(CCCSc3ccccc3NC(=O)/C=C/c3ccccc3)CC2)C1=O	COUP-TFII inh 39.5
C=CCn1c(O)c(C=NC2CCN(Cc3ccccc3)CC2)c(=O)[nH]c1=O	none
CC(=O)OCC12CC(OC(=O)CC(C)C)C(C)=CC1OC1C(O)C(OC(C)=O)C2(C)C12CO2 (stereo not drawn)	COUP-TFII inh 91.5, SRC2 inh 77.1, NCOA3 inh 94.6, SRC1 inh 95.1, LRH-1 inv ag 98.1
CC(C)CN1CCN(Cc2ccc(C(F)(F)F)cc2)CC1CCO (stereo not drawn)	none
COC1=CC(=O)[C@]2(C=C1OC)OC[C@@H]1Oc3c(ccc4c3C=CC(C)(C)O4)C(=O)[C@@H]12	COUP-TFII inh 73.0 (no result: NCOA3 inh, SRC1 inh, LRH-1 inv ag)
Cc1nc2cc(-c3ccc(Cl)cc3)nn2c(C)c1CCC(=O)N1CCC2(CC1)OCCO2	SRC2 inh 55.8
C[C@@H]1CNCCN1c1ccc(N2CC[C@H](O)C2)c(C#N)c1	none (no result: NCOA3 inh, SRC1 inh, LRH-1 inv ag)
Clc1ccccc1CN1CCN(c2ccccc2Cl)CC1	none
COc1ccc2c(c1)/C(=C/c1cnc[nH]1)C(=O)N2	LRH-1 inv ag 82.5
CC12CC[C@H]3[C@@H](CCC4(O)C[C@H](O)CCC34/C=N/NC(=O)c3ccccc3Cl)C1(O)CCC2C1=CC(=O)OC1 (stereo partly drawn)	none
COC(=O)C[C@]1(C(=O)OC)CN(C#N)N(c2ccc(Cl)cc2)C12c1ccccc1-c1ccccc12	COUP-TFII inh 102.3, SRC2 inh 91.2, NCOA3 inh 66.9
O=C1CN=C(c2cc([N+](=O)[O-])ccc2Cl)c2cc([N+](=O)[O-])ccc2N1	none
CC(Cc1ccccc1)NC(=O)C(c1ccc(N)cc1)c1ccc(N)cc1 (stereo not drawn)	none
Cc1ccc(-c2cc(-c3ccc(C)cc3)[n+](-c3ccc(C(=O)[O-])cc3)c(-c3ccc(C)cc3)c2)cc1	none
CC(=O)C1C(=O)NC23CCCCC2C1c1ccccc1O3 (stereo not drawn)	none
NP(=O)(Nc1ccccc1)Nc1ccccc1	none
O=c1[nH]c(=O)n(CCC2=CCCCC2)c(O)c1C=NC1CCN(Cc2ccccc2)CC1	COUP-TFII inh 52.4
CCOC(=O)[C@]12Cc3cc(Cl)ccc3[C@H]1N(C1CCCCC1)C(=O)c1ccccc12	LRH-1 inv ag 84.8 (no result: COUP-TFII inh, SRC2 inh, NCOA3 inh, SRC1 inh)
COC(=O)[C@]12OC[C@]34C([C@@H](O)[C@@H]1O)[C@]1(C)CC(=O)C(O)=C(C)[C@@H]1C[C@H]3OC(=O)[C@H](O)[C@@H]24 (stereo partly drawn)	COUP-TFII inh 75.8, SRC2 inh 61.5, NCOA3 inh 69.3, SRC1 inh 81.2, LRH-1 inv ag 98.6
CC(C)(C)c1cc(C=C(C#N)C#N)cc(C(C)(C)C)c1O	NCOA3 inh 81.1, LRH-1 inv ag 76.3
